This is an account of results in PubChem BioAssay.

Activity calls are given as the source filed them.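 How the source made its calls, unless noted: active means viability at or below 10% of carrier control in both of two separate runs; inconclusive means viability at or below 10% in only one of the two runs; inactive means the rest.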

Assay [1] has as its target Pantothenate synthetase (Mycobacterium tuberculosis (strain ATCC 25618 / H37Rv)) (UniProt P9WIL5). Put plainly: Recombinant Mtb pantothenate synthetase (PanC) inhibitors, coupled enzyme, confirmatory (AID 375; call rule not given here;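 further: 0% = full reaction with vehicle and 100% = no enzyme background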). Particulars: coupled enzyme assay; at 10 µM, stronger effect = higher value.
Assay [2] is described as follows: SK-BR-3 cell growth inhibitors, pilot screen, 24 h, human (AID 572).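 Further: compound exposure lasted between 18 and 24 h rather than exactly 24 h; 100% = carrier-treated control wells.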 Particulars: SK-BR-3 viability, CellTiter-Glo luminescence, at 10 µM, stronger effect = lower value.
The nature of assay [3]: HUVEC growth inhibition – cell-based, human, primary screen (AID 575;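 active means viability at or below 30% in both replicate assays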;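 further: 100% = median of untreated cell wells with 0.1% DMSO on each plate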). Particulars: HUVEC proliferation, CellTiter-Glo luminescence, 72 h; at 10 µM; stronger effect = lower value. (ATP-based viability assays read luminescence as a measure of living cells.)
Assay [4] in a line: growth inhibitors of H69AR lung tumor, primary screen, human, duplicate replicates (AID 580;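 active means viability at or under a set limit in both replicates, limit being median viability minus 3 SD, cut at about 48% in these data, passing the limit was not always enough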;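 further: 100% = mean luminescence of untreated wells and 0% = no signal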). Particulars: H69AR lung tumor cells viability, ATP luminescence, 72 h; at 10 µM; stronger effect = lower value.
The nature of assay [5]: reversal of MRP1-mediated doxorubicin resistance, pilot screen, H69AR cells, doxorubicin co-treatment (AID 601;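 active means viability loss from added drug above about 55%, and viability with drug at most 40%, in both replicates, limit read from the data, passing the limit was not always enough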). Particulars: CellTiter-Glo, 72 h, at 10 µM; for differential viability (reversal): stronger effect = higher value.
Assay [6] in a line: 384-well plate pilot, post-Golgi transport modulator project, inhibition of yeast transport mutant growth (AID 636; in the data active means inhibition above about 31%). Particulars: absorbance 615 nm, about 18 h, stronger effect = higher value.
Assay [7] can be described thus: growth suppression of yeast trafficking mutant, preliminary HTS, modulators of trafficking downstream of Golgi apparatus project, 1536-format plate, OD 615 nm (AID 637; in the data active means inhibition above about 30%). To be noted: yeast transport mutant growth, absorbance 615 nm, 18 h; stronger effect = higher value.
The mark [8] stands for this setting: H69AR cells + 2 uM doxorubicin, measured here: viability with 2 uM doxorubicin, stronger effect = lower value.
The mark [9] stands for this setting: H69AR cells, compound alone cytotoxicity.

Sequence of Pantothenate synthetase (Mycobacterium tuberculosis (strain ATCC 25618 / H37Rv)) (P9WIL5 whole entry, looked up): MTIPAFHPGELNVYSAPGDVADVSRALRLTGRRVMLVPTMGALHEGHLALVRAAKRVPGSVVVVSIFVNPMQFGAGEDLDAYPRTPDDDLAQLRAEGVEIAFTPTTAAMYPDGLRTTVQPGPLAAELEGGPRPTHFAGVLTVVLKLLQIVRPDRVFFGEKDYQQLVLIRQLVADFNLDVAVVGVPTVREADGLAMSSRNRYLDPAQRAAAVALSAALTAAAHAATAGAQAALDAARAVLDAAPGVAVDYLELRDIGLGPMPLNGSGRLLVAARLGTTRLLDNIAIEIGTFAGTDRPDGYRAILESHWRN

With `CC(NC(C)(C)C)C(=O)c1cccc(Cl)c1` (stereo unspecified), the inhibition (commonly the drop in the measured response relative to a control, in per cent) in assay [1] was 0% (inactive); in assay [6] it was -1.17% (inactive); in assay [7] it was 1.67% (inactive). Besides, the viability (in general, a read-out of living cells in per cent, often relative to untreated cells) in assay [2] was 87% (inactive); in assay [3], 74.8% (inactive); in assay [4], 99.5% (inactive); in assay [5] (setting [8]), 95.5%; in assay [5] (setting [9]), 99.5%. For the same compound, in assay [5] (H69AR cells + 2 uM doxorubicin), the differential viability (reversal) is 4.02% (inactive).

Consider `CC(C)[C@@]1(NC(=O)[C@@H]2C=C3c4cccc5[nH]cc(c45)C[C@H]3N(C)C2)O[C@@]2(O)[C@@H]3CCCN3C(=O)[C@H](Cc3ccccc3)N2C1=O`, for which the inhibition was 3% (inactive) in assay [1], -0.13% (inactive) in assay [6] and 16.8% (inactive) in assay [7]. The viability in assay [2] is 103% (inactive); in assay [3], 89% (inactive); in assay [4], 90.5% (inactive); in assay [5] (setting [8]), 101%; in assay [5] (setting [9]), 90.5%. In assay [5] (H69AR cells + 2 uM doxorubicin), the differential viability (reversal) is -9.99% (inactive).

Turning to `COc1ccc(Cc2nccc3cc(OC)c(OC)cc23)cc1OC`, the inhibition is 0% (inactive) in assay [1], 0.39% (inactive) in assay [6] and -2.5% (inactive) in assay [7]. Also, the viability in assay [2] is 88% (inactive); in assay [3], 78.6% (inactive); in assay [4], 81.7% (inactive); in assay [5] (setting [8]), 82%; in assay [5] (setting [9]) it was 81.7%. The differential viability (reversal) in assay [5] (H69AR cells + 2 uM doxorubicin) is -0.28% (inactive).

As to `c1ccc2c3c([nH]c2c1)CNCC3`, the figures for the inhibition in assay [1], in assay [6] and in assay [7] were 0% (inactive), -1.17% (inactive) and 0.5% (inactive), respectively. The viability was 116% (inactive) in assay [2]; 77.7% (inactive) in assay [3]; 89.9% (inactive) in assay [4]; 80% in assay [5] (setting [8]); 89.9% in assay [5] (setting [9]). For the same compound, the differential viability (reversal) in assay [5] (H69AR cells + 2 uM doxorubicin) was 9.92% (inactive).

As for `CCCNS(=O)(=O)c1ccc(OCC(=O)N2CCN(Cc3ccccc3)CC2)cc1`, the inhibition in assay [1] is 0% (inactive); in assay [6], -5.07% (inactive); in assay [7], 5.97% (inactive). The viability was 111% (inactive) in assay [2]; 86.6% (inactive) in assay [3]; 88.6% (inactive) in assay [4]; 88.2% in assay [5] (setting [8]); 88.6% in assay [5] (setting [9]). For the same compound, in assay [5] (H69AR cells + 2 uM doxorubicin), the differential viability (reversal) is 0.375% (inactive).

For `CC(=O)[C@@]1(O)CC[C@H]2[C@@H]3CC=C4C[C@@H](O)CC[C@]4(C)[C@H]3CC[C@@]21C`, the inhibition in assay [1] is 0% (inactive); in assay [6], -0.26% (inactive); in assay [7] it was 4.33% (inactive). The viability in assay [2] is 89% (inactive); in assay [3], 84.6% (inactive); in assay [4], 89.8% (inactive); in assay [5] (setting [8]) it was 84.3%; in assay [5] (setting [9]) it was 89.8%. Besides, the differential viability (reversal) in assay [5] (H69AR cells + 2 uM doxorubicin) was 5.5% (inactive).

Consider `CN(C)[C@@H]1C(=O)C(C(N)=O)=C(O)[C@@]2(O)C(=O)C3=C(O)c4c(O)cccc4[C@@](C)(O)[C@H]3C[C@@H]12`, for which the inhibition was 2% (inactive) in assay [1], 0.13% (inactive) in assay [6] and -2% (inactive) in assay [7]. Also, the viability in assay [2] is 91% (inactive); in assay [3], 102% (inactive); in assay [4], 102% (inactive); in assay [5] (setting [8]), 89.8%; in assay [5] (setting [9]), 102%. Also, the differential viability (reversal) in assay [5] (H69AR cells + 2 uM doxorubicin) is 11.8% (inactive).

Turning to `CNCC(O)c1ccc(O)cc1` (stereo unspecified), the results for the inhibition in assay [1], in assay [6] and in assay [7] were 0% (inactive), -1.82% (inactive) and 8.83% (inactive), respectively. Moreover, the viability in assay [2] was 120% (inactive); in assay [3] it was 95.6% (inactive); in assay [4], 102% (inactive); in assay [5] (setting [8]) it was 85.9%; in assay [5] (setting [9]) it was 102%. Further, the differential viability (reversal) in assay [5] (H69AR cells + 2 uM doxorubicin) is 15.7% (inactive).

As to `CCCCn1c(O)c(C(C)=NC(Cc2c[nH]c3ccccc23)C(=O)OC)c(=O)[nH]c1=O` (stereo unspecified), the inhibition in assay [1] was 1% (inactive); in assay [6] it was -4.93% (inactive); in assay [7] it was -2.1% (inactive). The viability in assay [2] is 91% (inactive); in assay [3] it was 84.5% (inactive); in assay [4], 96.5% (inactive); in assay [5] (setting [8]), 93.7%; in assay [5] (setting [9]), 96.5%. Also, in assay [5] (H69AR cells + 2 uM doxorubicin), the differential viability (reversal) is 2.8% (inactive).

With `c1ccc(Cn2ccnc2)cc1`, the figures for the inhibition in assay [1], in assay [6] and in assay [7] were 0% (inactive), 0.78% (inactive) and 22% (inactive), respectively. Besides, the viability in assay [2] was 127% (inactive); in assay [3] it was 84.4% (inactive); in assay [4] it was 93.5% (inactive); in assay [5] (setting [8]) it was 93.7%; in assay [5] (setting [9]) it was 93.5%. In assay [5] (H69AR cells + 2 uM doxorubicin), the differential viability (reversal) was -0.24% (inactive).

On to `O=c1[nH]c2ccccc2n1CCCN1CCC(n2c(=O)[nH]c3cc(Cl)ccc32)CC1`, for which the inhibition in assay [1] is 0% (inactive); in assay [6], -2.47% (inactive); in assay [7], -0.17% (inactive). The viability in assay [2] was 91% (inactive); in assay [3] it was 97.8% (inactive); in assay [4], 76% (inactive); in assay [5] (setting [8]), 82.5%; in assay [5] (setting [9]), 76%. Further, the differential viability (reversal) in assay [5] (H69AR cells + 2 uM doxorubicin) was -6.47% (inactive).

For `CCOC(=O)c1cc2c(cn1)[nH]c1ccccc12`, the inhibition in assay [1] is 6% (inactive); in assay [6], -0.91% (inactive); in assay [7] it was -3.17% (inactive). The viability is 122% (inactive) in assay [2]; 89.3% (inactive) in assay [3]; 88% (inactive) in assay [4]; 84.8% in assay [5] (setting [8]); 88% in assay [5] (setting [9]). Also, the differential viability (reversal) in assay [5] (H69AR cells + 2 uM doxorubicin) was 3.16% (inactive).

Consider `Cc1ccc2nc(N3CCN(C)CC3)[nH]c2c1`, for which the inhibition in assay [1] was 0% (inactive); in assay [6], 1.64% (inactive); in assay [7] it was -1.13% (inactive). The viability was 111% (inactive) in assay [2]; 90.4% (inactive) in assay [3]; 93.6% (inactive) in assay [4]; 91.5% in assay [5] (setting [8]); 93.6% in assay [5] (setting [9]). For the same compound, in assay [5] (H69AR cells + 2 uM doxorubicin), the differential viability (reversal) was 2.07% (inactive).

For `O=C(CN1C2CCC1CC(O)(c1cccnc1)C2)Nc1ccc2c(c1)OCO2` (stereo unspecified), the inhibition was 11% (inactive) in assay [1], -6.53% (inactive) in assay [6] and 3.44% (inactive) in assay [7]. For the same compound, the viability is 72% (inactive) in assay [2]; 90.2% (inactive) in assay [3]; 91.3% (inactive) in assay [4]; 88.8% in assay [5] (setting [8]); 91.3% in assay [5] (setting [9]). Moreover, the differential viability (reversal) in assay [5] (H69AR cells + 2 uM doxorubicin) is 2.46% (inactive).
